Laboratory results from PubChem BioAssay.
Active and inactive are the calls of the source. Unless noted, how the calls were made is not given here.

Assays:
[1] = A549 cell viability effects, profiling panel, calcein-AM fluorescence, 48 h, basal (AID 1162); conditions: higher = more signal; further: test concentration not given here
[2] = adipocyte viability effects, profiling panel, cell-based, 3T3-L1 adipocytes, calcein-AM fluorescence, 48 h, basal (AID 1163); conditions: 3T3-L1 adipocytes viability, higher = more signal; further: test concentration not given here
[3] = HepG2 cell viability effects, profiling panel, calcein-AM fluorescence, 48 h, basal (AID 1164); conditions: higher = more signal; further: test concentration not given here
[4] = MM1S cell viability effects, profiling panel, calcein-AM fluorescence, 48 h, basal (AID 1165); conditions: higher = more signal;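 further: viability of MM1S multiple myeloma cells under basal unstimulated conditions; test concentration not given here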
[5] = basal RPMI8226 viability, no added stimulus, profiling panel, cell-based, calcein-AM fluorescence, 48 h, PK04 Diversity Set (AID 1166); conditions: RPMI8226 myeloma viability, higher = more signal;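 further: cells grown under basal conditions without added stimulus; test concentration not given here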
[6] = basal HepG2 mitochondrial membrane potential changes, profiling panel, cell-based, JC-1 fluorescence, 24 h, 100 nL compound (AID 1167); conditions: higher = more signal; further: test concentration not given here
[7] = basal 3T3-L1 adipocyte mitochondrial potential changes, profiling panel, cell-based, JC-1 fluorescence, 3T3-L1 adipocytes, 24 h, 100 nL compound (AID 1168); conditions: JC-1 mitochondrial fluorescence, higher = more signal, called active from +8 up or from −8 down; further: test concentration not given here
[8] = basal RPMI8226 mitochondrial membrane potential changes, profiling panel, cell-based, JC-1 fluorescence, 24 h, 100 nL compound (AID 1169); conditions: RPMI8226 myeloma, JC-1 mitochondrial potential fluorescence, higher = more signal; further: test concentration not given here
[9] = basal MM1S mitochondrial membrane potential changes, profiling panel, cell-based, JC-1 fluorescence, 24 h, 100 nL compound (AID 1170); conditions: higher = more signal; further: test concentration not given here
[10] = A549 lung cancer cell viability effects, profiling panel, resazurin fluorescence, 24 h, PK04 Diversity Set (AID 1171); conditions: higher = more signal, called active from +8 up or from −8 down; further: test concentration not given here
[11] = HepG2 liver cancer cell viability effects, profiling panel, resazurin fluorescence, 24 h, PK04 Diversity Set (AID 1172); conditions: higher = more signal; further: test concentration not given here
[12] = basal S. cerevisiae growth modulation, no modifier, primary screen, OD600, strain BY4716, 24 h, basal condition (AID 1173); conditions: OD600, 24 h, higher = more signal, called active from +8 up or from −8 down
[13] = MM1S myeloma cell viability, profiling panel, resazurin fluorescence, basal, 24 h, PK04 Diversity Set (AID 1174); conditions: higher = more signal, called active from +8 up or from −8 down;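 further: MM1S multiple myeloma cell line; test concentration not given here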
[14] = molecular target: Dihydroorotate dehydrogenase (quinone), mitochondrial (Plasmodium falciparum (isolate 3D7)) (UniProt Q08210); test: PfDHODH enzyme inhibitors, primary screen, biochemical, C-terminal His tag, absorbance 600 nm (AID 1175); conditions: DCIP absorbance 600 nm, higher = more signal, called active from +8 up or from −8 down;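 further: recombinant parasite enzyme with a five histidine tag at its C terminus; test concentration not given here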
[15] = P. aeruginosa biofilm formation inhibitors, primary screen, strain PAO1, LB-PBS medium, absorbance 600 nm (AID 1176); further: test concentration not given here; conditions: P. aeruginosa PAO1 growth/biofilm, A600, 12 h; higher = more signal
[16] = S. cerevisiae RM11-1a growth modifiers, primary screen, strain RM11-1a, OD600, basal, 24 h (AID 1177); conditions: OD600, 24 h, higher = more signal, called active from +8 up or from −8 down;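 further: cultures grown under basal conditions with no added stressor; test concentration not given here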
[17] = E. coli acrAB mutant growth effects, primary screen, E. coli filamentation inducers, strain DRC39, OD650, 24 h (AID 1178); conditions: higher = more signal, called active from +8 up or from −8 down;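 further: growth measured as culture turbidity by optical density at 650 nm; test concentration not given here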
[18] = E. coli acrAB mutant growth effects, primary screen, E. coli filamentation inducers, strain DRC39, OD650, 48 h (AID 1179);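 further: screen aims at cell division blockers that make cells filament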; conditions: E. coli DRC39 delta-acrAB growth, higher = more signal, called active from +8 up or from −8 down
[19] = RPMI8226 myeloma cell viability, profiling panel, resazurin fluorescence, basal, 24 h, PK04 Diversity Set (AID 1180); conditions: higher = more signal;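 further: RPMI8826 multiple myeloma cell line at 5000 cells per well; test concentration not given here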
[20] = molecular target: E3 ubiquitin-protein ligase XIAP (Homo sapiens) (UniProt P98170); test: XIAP binders, primary screen, biophysical, small-molecule microarray, fluorescence 635 nm (AID 1181); conditions: small-molecule microarray binding, higher = more signal;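 further: score merges 667 nm emission and signal to noise over triplicate slides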
E3 ubiquitin-protein ligase XIAP (Homo sapiens), sequence (P98170 whole entry, looked up): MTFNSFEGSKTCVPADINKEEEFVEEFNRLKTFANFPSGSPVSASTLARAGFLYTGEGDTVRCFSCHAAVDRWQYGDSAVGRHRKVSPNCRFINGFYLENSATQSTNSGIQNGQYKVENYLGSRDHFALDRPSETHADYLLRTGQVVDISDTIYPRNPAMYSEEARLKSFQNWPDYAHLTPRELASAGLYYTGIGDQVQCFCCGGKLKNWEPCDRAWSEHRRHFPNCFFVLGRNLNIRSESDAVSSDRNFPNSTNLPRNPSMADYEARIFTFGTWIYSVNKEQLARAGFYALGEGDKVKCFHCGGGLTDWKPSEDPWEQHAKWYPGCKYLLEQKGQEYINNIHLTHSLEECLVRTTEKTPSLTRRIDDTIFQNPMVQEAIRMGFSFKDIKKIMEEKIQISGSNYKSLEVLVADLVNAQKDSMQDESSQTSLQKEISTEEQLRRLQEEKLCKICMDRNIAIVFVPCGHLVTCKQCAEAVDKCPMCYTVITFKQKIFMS

Dihydroorotate dehydrogenase (quinone), mitochondrial (Plasmodium falciparum (isolate 3D7)), sequence (Q08210 whole entry, looked up): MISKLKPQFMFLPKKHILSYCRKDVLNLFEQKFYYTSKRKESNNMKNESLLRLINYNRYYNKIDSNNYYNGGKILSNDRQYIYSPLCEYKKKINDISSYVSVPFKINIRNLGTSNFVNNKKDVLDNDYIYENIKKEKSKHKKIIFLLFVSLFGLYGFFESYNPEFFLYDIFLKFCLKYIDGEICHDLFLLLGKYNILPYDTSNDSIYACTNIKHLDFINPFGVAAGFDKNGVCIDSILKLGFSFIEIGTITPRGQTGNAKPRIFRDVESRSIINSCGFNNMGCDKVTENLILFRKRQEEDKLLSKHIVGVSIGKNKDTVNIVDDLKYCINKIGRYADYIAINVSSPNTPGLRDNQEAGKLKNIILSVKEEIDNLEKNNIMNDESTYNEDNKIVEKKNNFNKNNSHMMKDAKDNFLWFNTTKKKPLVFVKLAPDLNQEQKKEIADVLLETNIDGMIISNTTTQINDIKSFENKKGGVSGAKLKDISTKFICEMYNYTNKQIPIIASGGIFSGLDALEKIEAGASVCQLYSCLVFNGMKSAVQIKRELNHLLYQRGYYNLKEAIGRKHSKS

| SMILES | z-score [1] | z-score [2] | z-score [3] | z-score [4] | z-score [5] | z-score [6] | z-score [7] | z-score [8] | z-score [9] | z-score [10] | z-score [11] | z-score [12] | z-score [13] | composite z-score [14] | z-score [15] | z-score [16] | z-score [17] | z-score [18] | z-score [19] | composite z-score [20] |
| --- | --- | --- | --- | --- | --- | --- | --- | --- | --- | --- | --- | --- | --- | --- | --- | --- | --- | --- | --- | --- |
| Cc1ccc(S[C@]2(C(=O)NCC(F)(F)F)CC(=O)N(C3CCCCC3)[C@@H]2c2ccc(CO)cc2I)cc1 | 0.335 | 0.66 | 0.133 | -2.65 | -1.91 | -0.807 | -0.482 (inactive) | -0.445 | 0.176 | 0.741 (inactive) | 0.04 | 0.108 (inactive) | 0.384 (inactive) | 0.0443 (inactive) | 0.201 (inactive) | -0.531 (inactive) | -0.0243 (inactive) | -0.223 (inactive) | -0.128 | -0.12 |
| COc1ccc([Si](C)(C)[C@@H]2[C@@H](CC(=O)N3Cc4ccccc4C[C@H]3CO)O[C@]3(C(=O)N(Cc4cccc(N5C(=O)c6cccc7cccc5c67)c4)c4ccccc43)[C@H]2C)cc1 | -0.419 | 1.11 | -0.553 | -0.428 | -1.41 | -0.715 | 1.14 (inactive) | -0.98 | -1.36 | -1.28 (inactive) | -0.468 | 0.517 (inactive) | -1.54 (inactive) | -3.83 (inactive) | 1.42 (inactive) | 0.618 (inactive) | 0.226 (inactive) | -0.143 (inactive) | -0.711 | -0.253 |
| C=C(/C(=C/C[C@@H](OC(C)=O)c1cccc(OCCO)c1)c1cc(C(=O)OC)ccc1OC)C(C)C | -0.0413 | 0.0983 | -0.159 | -0.881 | -0.264 | 1.86 | -0.789 (inactive) | 0.373 | -0.682 | 2.17 (inactive) | 1.47 | -0.0321 (inactive) | 0.172 (inactive) | -1.4 (inactive) | -0.153 (inactive) | 0.258 (inactive) | 0.233 (inactive) | 0.547 (inactive) | 0.883 | -0.0622 |
| CCCCC(O)C1C=CC2C(=O)N(c3ccccc3)C(=O)C2N1Nc1ccc(C(C)C)cc1 (stereo not given) | -0.341 | -1.52 | 1.6 | -0.603 | -0.216 | -1.29 | -1.04 (inactive) | -0.749 | -0.557 | -0.762 (inactive) | -0.741 | -0.443 (inactive) | -1.1 (inactive) | 0.119 (inactive) | 1.14 (inactive) | 0.477 (inactive) | -0.622 (inactive) | 0.0644 (inactive) | -0.471 | 0.199 |
| O=C1OCC=C[C@H]2OC34C=CCN(Cc5ccccc5)C(=O)[C@H]3N(CCCCCCO)C(=O)[C@@H]4[C@@H]12 (stereo not given in full) | 0.131 | 0.98 | -0.246 | 1.62 | 0.659 | -0.1 | -0.173 (inactive) | -0.822 | -0.566 | 0.776 (inactive) | 1.07 | -0.296 (inactive) | 1.59 (inactive) | -1.65 (inactive) | 0.0683 (inactive) | -0.739 (inactive) | 0.693 (inactive) | 0.415 (inactive) | 0.517 | 0.052 |
| O=C1C2C=CC(C(O)c3ccc(F)cc3)N(n3cnnc3)C2C(=O)N1Cc1ccccc1 (stereo not given) | -0.184 | 0.799 | -1 | -0.0875 | -1.08 | -0.518 | -0.633 (inactive) | -0.0973 | 0.0911 | -1.29 (inactive) | -1.05 | 0.885 (inactive) | -0.794 (inactive) | -0.188 (inactive) | -0.128 (inactive) | -0.592 (inactive) | -0.352 (inactive) | -0.434 (inactive) | -1.47 | -0.145 |
| Cc1cc(C)c(C(O)C2C=CC3C(=O)NC(=O)C3N2Nc2ccc(Cl)cc2Cl)c(C)c1 (stereo not given) | -2.15 | -0.22 | -1.68 | -3.52 | -3.03 | -2.65 | -0.143 (inactive) | -1.02 | -0.44 | -1.59 (inactive) | -2.05 | -3.83 (inactive) | -1.94 (inactive) | -0.0825 (inactive) | 1.62 (inactive) | 0.737 (inactive) | -0.731 (inactive) | -1.17 (inactive) | -1.81 | 0.0251 |
| C[N+](C)(C)CCCCCCNC(=O)[C@H]1C[C@H]2C(=O)NCC(=O)N2[C@H]1c1ccc(O)cc1 | -0.93 | -0.313 | -0.799 | -1.17 | -0.121 | -1.71 | -0.159 (inactive) | 0.0729 | -0.235 | 0.14 (inactive) | 0.767 | -0.275 (inactive) | -0.301 (inactive) | -0.435 (inactive) | 0.823 (inactive) | 0.0387 (inactive) | -0.298 (inactive) | -0.785 (inactive) | -0.116 | 0.175 |
| COC(=O)[C@@]1(Cc2ccccc2)[C@@H]2C(=CC(=O)[C@H]2CC(=O)C(=O)N(C)C)CN1C(=O)c1ccccc1 | 0.349 | 0.108 | 0.11 | -2.52 | -1.81 | 2.58 | -0.0995 (inactive) | -0.791 | -2.68 | -1.11 (inactive) | -1.24 | 0.292 (inactive) | -5.19 (inactive) | -0.435 (inactive) | -0.0856 (inactive) | -0.224 (inactive) | 0.677 (inactive) | -0.0631 (inactive) | -5.21 | 0.0239 |
